Here are results for 38 compounds from PubChem BioAssay (NCATS).

“And” between values parts separate entries of the source, which are not always exact repeats. Identical values can stand only once. Records with an inconclusive call do not appear. Entries that show only a call come without a potency. The source made the active and inactive calls. Calls follow the shape of the dose curve; as a rule, active = well fitted inhibition curve with a large enough effect; inconclusive = small, poorly fitted or top-dose-only effect; inactive = flat fitted curve, though single readings scatter.
Potency is read from the fitted curve at half-maximal effect.

The assay in a line: P-glycoprotein substrates identified in KB-8-5-11 adenocarcinoma cell line, qHTS therapeutic library screen (AID 1346987). Also: nearly all actives have a fitted effect of over 65% in size. Particulars: KB-8-5-11 (P-gp overexpressing) viability, CellTiter-Glo, 72 h; series mostly up to 44.5 µM. Put shortly: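 KB-8-5-11, a colchicine-selected P-gp-overexpressing KB-3-1 subline, was grown without colchicine for the assay. Cells were seeded at 500 cells/well, dosed in concentration-response and incubated 72 h at 37 degree C, 5% CO2. Viability was read by CellTiter-Glo luminescence.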
(qHTS replaces the single test concentration by a dilution series.)
Regarding `COC(=O)C1=CO[C@@H](O[C@@H]2O[C@H](CO)[C@@H](O)[C@H](O)[C@H]2O)[C@@H]2[C@@H](C(=O)OC)[C@@H](O)C(O)[C@H]12` (stereo partly drawn), the Potency entry is “inactive”.
Still for that read-out and setting: under `COC1=CC(=O)O[C@@H](/C=C/c2ccccc2)[C@@H]1O` stands “inactive”; under `COc1cc(/C=C/C(=O)O[C@H]2[C@H](OC(=O)/C=C/c3cc(OC)c(O)c(OC)c3)O[C@H](CO[C@@H]3O[C@H](CO)[C@@H](O)[C@H](O)[C@H]3O)[C@@H](O)[C@@H]2O)ccc1O`, “inactive”.
With `CC1(C)C(C=C(Cl)Cl)C1C(=O)OCc1cccc(Oc2ccccc2)c1` (stereo not drawn), the Potency result was “inactive”.
Same read-out and setting: under `COc1cccc2c1CCC[C@H]2CN(C)CCc1ccc2ccoc2c1` stands “inactive”.
On the same count and under the same terms, under `CCOC(=O)Nc1nc2ccccc2[nH]1` stands “inactive”; under `COc1c(C)c(C(=O)c2ccc(N)c(C(=O)O)c2)n2ccccc12`, “inactive”.
On the same count and under the same terms, under `C=C1CCC2C(OC(=O)C2(O)COC(C)=O)C2C(=C)C(O)CC12` (stereo not drawn) stands “inactive”.
Take `C/C=C/C=C/C(CC(=O)O)Nc1ccc(C=O)cc1` (stereo not drawn): the Potency result was “inactive”.
In the case of `COC(=O)C1=COC(O[C@@H]2O[C@H](CO)[C@@H](O)[C@H](O)[C@H]2O)/C(=C\COC(=O)c2ccc(OC3OC(CO)C(O)C(O)C3O)c(OC)c2)C1CC(=O)OCCc1ccc(O)cc1` (stereo partly drawn), the outcome was “inactive [at 9.29 µM]”.
In the case of `CCOC(=O)N1CCC(NCCNC(=O)c2ccccc2C)CC1`, the Potency entry was “inactive”.
On the same count and under the same terms, under `CC1CCC2(O1)C(C)(C)CC(O[C@@H]1O[C@H](CO[C@@H]3OC[C@](O)(CO)[C@H]3O)[C@@H](O)[C@H](O)[C@H]1O)CC2(C)O` (stereo partly drawn) stands “inactive”; under `CC(=O)Oc1c(C)cc(OCC(O)CNC(C)C)c(C)c1C` (stereo not drawn), “inactive”.
The same measure, in the same setting: under `CCOc1nc2cccc(C(=O)O)c2n1Cc1ccc(-c2ccccc2-c2noc(=O)[nH]2)cc1` stands “inactive”.
On the same count and under the same terms, under `C=C1CC2C3(C)C(O)CC(=O)C(C)(C)C3C(OC(C)=O)C(OC(C)=O)C2(C)C2C(=O)OC(C)(C(=O)OC)C(=O)C12C` (stereo not drawn) stands “inactive”; under `Cc1coc2c1CC1OC1(C)CCC1OC1(C)C2` (stereo not drawn), “inactive”; under `COC(=O)C1=CO[C@@H](O[C@@H]2O[C@H](CO)[C@@H](O)[C@H](O)[C@H]2O)[C@@H]2[C@@H](C)[C@@H](O)C[C@H]12`, “inactive”.
For the compound `O=S(=O)(NC1CCNCC1)c1cc(S(=O)(=O)c2ccccc2)ccc1C(F)(F)F`, the Potency result is “inactive”.
Same read-out and setting: under `COc1cc2c(cc1O)CCN[C@]21CS[C@@H]2c3c(OC(C)=O)c(C)c4c(c3[C@H](COC1=O)N1[C@@H]2[C@H]2c3c(cc(C)c(OC)c3O)C[C@@H]([C@@H]1O)N2C)OCO4` stands 1.46 µM (active) and 1.41 µM (active); under `CC(=O)[C@@H]1CC[C@]2(C(=O)O)CC[C@]3(C)C(CCC4[C@@]5(C)CC[C@H](O)C(C)(C)C5CC[C@]43C)C12` (stereo partly drawn), “inactive”; under `C[C@]12C=CC(=O)N[C@@H]1CC[C@@H]1[C@@H]2CC[C@]2(C)[C@@H](C(=O)Nc3cc(C(F)(F)F)ccc3C(F)(F)F)CC[C@@H]12`, “inactive”.
Still for that read-out and setting: under `CCN(CC)CCOc1ccc(-c2nc3cc(Cl)ccc3s2)cc1` stands 18.4 µM (active).
The same measure, in the same setting: under `CC1(C)CC[C@]2(C(=O)O)CC[C@]3(C)C(=CCC4[C@@]5(C)C[C@@H](O)[C@H](O)C(C)(C)C5CC[C@]43C)[C@@H]2[C@@H]1O` (stereo partly drawn) stands “inactive”; under `CC1CCC2(NC1)OC1C(=O)C3C4CCC5CC(O[C@@H]6O[C@H](CO)[C@@H](O)[C@H](O)[C@H]6O[C@@H]6O[C@@H](C)[C@H](O)[C@@H](O)[C@H]6O)CCC5(C)C4CCC3(C)C1C2C` (stereo partly drawn), “inactive”; under `CC(C)CC(=O)OC[C@H]1O[C@@](COC(=O)CC(C)C)(O[C@H]2O[C@H](CO)[C@@H](O)[C@H](O)[C@H]2O)[C@@H](OC(=O)CC(C)C)[C@@H]1OC(=O)CC(C)C`, “inactive”.
With `CC(=C/C(=O)O)/C=C/[C@]1(O)[C@@]2(C)CO[C@]1(C)C[C@H](O[C@@H]1O[C@H](CO)[C@@H](O)[C@H](O)[C@H]1O)C2`, the Potency entry is “inactive”.
The same measure, in the same setting: under `COC(=O)C1C(c2ccc(O)cc2)C(C(=O)OC)C1c1ccc(O)cc1` (stereo not drawn) stands “inactive”.
The same measure, in the same setting: under `O=C(NN1CCCCC1)c1nn(-c2ccc(Cl)cc2Cl)c(-c2ccc(C#Cc3ccc(C(F)(F)F)cc3)s2)c1CNS(=O)(=O)N1CCCC1` stands “inactive”; under `CC(=O)N(O)CCCCCN1C(=O)CCC1=O`, “inactive”; under `COC(=O)[C@@H]1C2CC3c4[nH]c5ccccc5c4CCN3CC2CC[C@@H]1O` (stereo partly drawn), “inactive”.
Same read-out and setting: under `CC(C)c1ccc(CC(=O)N2CCC[C@@H](c3cccc(OC(C)(C)C(=O)O)c3)C2)cc1` stands “inactive”; under `O=C(O)C1CCCN1` (stereo not drawn), “inactive”.
Consider `CC(=O)N[C@H]1CCN(c2ccc(C3=NOC(CN[S+](=O)([O-])C(C)C)C3)cc2F)C1` (stereo partly drawn), for which the Potency entry was “inactive”.
On the same count and under the same terms, under `CC(O)(CC(=O)O)CC(=O)O[C@@H]1[C@@H](O)[C@H](OCCc2ccccc2)O[C@H](CO)[C@H]1O` (stereo partly drawn) stands “inactive”; under `CCCn1cnc2c(NCc3ccccc3)nc(N[C@H](CC)CO)nc21`, “inactive”; under `Cc1cc(O)c(C(C)C)cc1O[C@@H]1O[C@H](CO)[C@@H](O)[C@H](O)[C@H]1O`, “inactive”.
Same read-out and setting: under `CC(=O)NCCCCn1c2c(c3ccccc31)C(=O)NCC2` stands “inactive”; under `O=C(O[C@H]1[C@@H]2C[C@@H]3OC[C@@](O)([C@H]2[C@H](O[C@@H]2O[C@H](CO)[C@@H](O)[C@H](O)[C@H]2O)O3)[C@@H]1O)c1ccccc1`, “inactive”.
